Data as given in PubChem BioAssay (NCATS).
Unmarked numbers belong to inactive results. Activity calls are given as the source filed them. The call rests on the fitted dose curve; in most records, active means well fitted cell-killing curve with a large enough effect; inconclusive means small, poorly fitted or top-dose-only effect, or effect the other way; inactive means flat fitted curve, though single readings scatter.

Test: MultiTox-Fluor Cytotoxicity Assay - LYMP1-003 - Dead Cells (AID 961); further: nearly all actives have a fitted effect of over 70% in size;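 on cytotoxicity (dead cells): 0% = DMSO and 100% = tetraoctylammonium bromide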
Settings: LYMP1-003 lymphoblastoid cells, dead-cell protease fluorescence; series mostly up to 92.2 µM; cytotoxicity (dead cells): at the top concentration
Description: NIH Chemical Genomics Center [NCGC]
NIH Molecular Libraries Screening Centers Network [MLSCN]
National Institutes of Environmental Health Sciences [NIEHS]
National Toxicology Program [NTP]
We have developed a 1536-well cell-based assay for quantitative high throughput screening (qHTS) against a number of cell lines to determine in vitro cytotoxicity of small molecules. This particular assay uses a human lymphoblastoid cell line (LYMP1-003) purchased from Coriell Institute.
NCGC Assay Protocol Summary:
The MultiTox-Fluor Cytotoxicity Assay (Promega) is a homogeneous method to simultaneously measure the relative number of live and dead cells in culture by detecting changes in cell membrane integrity. There are two fluorogenic peptide substrates in the assay reagent. Viable cells are determined when the cell-permeant substrate (GF-AFC) enters the cell and is cleaved by protease from live cells resulting in liberated fluorophore. This live-cell protease activity restricted to viable cells is proportional to cell number. The dead cells are determined by using fluorogenic cell-impermeant peptide substrate (bis-AAF-R110) which cleaved by dead cell proteases leaking from damaged cell membrane.
Using the MultiTox-Fluor Cytotoxicity Assay, the relative number of dead cells was measured in the lymphoblastoid cell line with complete culture medium following compound treatment for 16 hours. The assay was performed in opaque black Kalypsys 1536-well plates. In the screen, tetraoctylammonium bromide was used as positive control. Library compounds were measured for their ability to cause acute toxicity in the cell line, as reflected by an increase in dead cell protease activity, in a concentration-dependent manner. Data were normalized to the controls for basal activity (DMSO only) and 100% stimulation (15 uM tetraoctylammonium bromide). AC50 values were determined from concentration-response data modeled with the standard Hill equation.
qHTS protocol for MultiTox-Fluor Cytotoxicity assay
[Step] [Parameter] [Value] [Description]
1. Reagent; 5 uL; 2500 lymphoblastoid cells/well
2. Time; 5 hr; 37 C incubation
4. Controls; 23 nL; Tetraoctylammonium bromide 6.4pM to 92 uM
5. Time; 16 hr; 37 C incubation
6. Reagent; 5 uL; MuliTox-Fluor Assay reagent
7. Time; 60 min; Room Temperature
8. Detection; dead-cell fluorescence (Ex/Em=485/520); EnVision plate reader
Keywords: cytotoxicity, lymphoblastoid cell line, fluorescence, NTPHTS, NTPHTS_NCGC, NIEHS, EPA, DSSTox, MLSMR, MLSCN, NIH Roadmap, qHTS, NCGC
Potency means the concentration at half of the fitted maximal effect.

| Structure (SMILES) | Potency | cytotoxicity (dead cells) [%] |
| --- | --- | --- |
| ClC1=C(Cl)C2(Cl)C3C(Cl)C=CC3C1(Cl)C2(Cl)Cl (stereo not given) | 39.8 µM (active) | – |
| Nc1ccccc1Cl | – | -0.229 |
| C=C(Cl)Cl | – | -7.2 |
| ClC1=C(Cl)C2(Cl)C3C4C=CC(C4)C3C1(Cl)C2(Cl)Cl (stereo not given) | 39.8 µM (active) | – |
| CCN(CC)c1ccccc1 | – | -6.9 |
| CC(Cl)Cl | – | -18.2 |
| CC(C)(C)OOC(C)(C)C | – | 0.26 |
| O=C(Cl)/C=C/C(=O)Cl | – | -16.6 |
| C1CCC2CCCCC2C1 (stereo not given) | – | -4.36 |
| Cc1ccccc1N | inactive | – |
| Cc1ccc(O)c(C)c1 | – | 12.6 |
| CCCCCCCCCc1ccc(O)cc1 | 39.8 µM (active) | – |
| C[C@H]1CCCC(=O)CCC/C=C/c2cc(O)cc(O)c2C(=O)O1 | inactive | – |
| Cc1cccc([N+](=O)[O-])c1 | – | -17.3 |
| O=NN(c1ccccc1)c1ccccc1 | – | 1.52 |
| Nc1c(Cl)c(Cl)nc(C(=O)O)c1Cl | – | -3.27 |
| CC(O)CCl (stereo not given) | – | -12.1 |
| Nc1ccc(Br)cc1 | – | 3.33 |
| CC(C)(c1ccccc1)c1ccc(O)cc1 | – | 16.8 |
| N#CCCCl | inactive | – |

| Structure (SMILES) | Potency | cytotoxicity (dead cells) [%] |
| --- | --- | --- |
| ClC(Cl)=C(c1ccc(Cl)cc1)c1ccc(Cl)cc1 | inactive | – |
| Cc1ccc2ccccc2c1 | – | -7.51 |
| Clc1nc(Cl)nc(Nc2ccccc2Cl)n1 | – | -7.3 |
| Clc1cc(Cl)c(-c2cc(Cl)c(Cl)cc2Cl)cc1Cl | – | 2.82 |
| C=CCOC(=O)c1ccccc1N | – | -1.03 |
| OCC1CO1 (stereo not given) | – | -7.35 |
| C=C(C)C(=O)OCC1CO1 (stereo not given) | – | 0.688 |
| CC(C)(OO)c1ccccc1 | – | 9.02 |
| C=C(C)C#N | – | -13 |
| Brc1ccccc1 | – | 1.92 |
| Cc1cccc(C#N)c1 | – | -19.8 |
| c1ccc2c(c1)CCCC2 | – | -4.44 |
| c1ccc(OP(Oc2ccccc2)Oc2ccccc2)cc1 | – | 2.01 |
| C=CCc1ccc2c(c1)OCO2 | – | -10.4 |
| COc1ccc(C=O)cc1OC | – | -11.5 |
| CCOP(=S)(OCC)Oc1ccc([N+](=O)[O-])cc1 | inactive | – |
| CCC[CH2][Sn]([Cl])([Cl])[Cl] | – | -11.5 |
| O=C1C(Cl)=C(Cl)C(=O)C(Cl)=C1Cl | 25.1 µM (active) | – |
| C[C@]12CC[C@H]3[C@@H](CCC4=CC(=O)CC[C@@]43C)[C@@H]1CC[C@@H]2O | – | -7.04 |
| c1ccc(N=Nc2ccccc2)cc1 | – | -4.2 |
